# Potency and affinity values are given separately. Values without a mark were called inactive. Active and inactive are the calls of the source. How the calls were made is not given here.
# Assay: mammalian cell viability reduction – secondary assay, cytotoxicity control for West Nile virus antiviral project, dose response (AID 1650)
# Settings: Mammalian host cell viability, cytotoxicity counter-screen; series mostly up to 10 µM; viability: at the top concentration
Compound,viability,outcome
CC(NC(=O)/C=C/c1cnc2ccccc2n1)C12CC3CC(CC(C3)C1)C2 (stereo not given),78.4%,–
CN1CCCC(CC2Oc3ccccc3Sc3ccccc32)C1 (stereo not given),82.1%,–
O=C(Oc1ccccc1)c1ccc(-n2cnnn2)cc1,82.2%,–
CC12CC3(C)CC(C)(C1)CC(C(=O)NCC(=O)O)(C2)C3,82.8%,–
CCCCOC(=O)Cn1c2ccc(OC)cc2c2nc3ccccc3nc21,80.7% [at 20 µM],–
CCOC(=O)c1c(NC(=O)CN(C)C2CCN(C)CC2)sc(C(=O)Nc2ccccc2)c1C,84.1% [at 20 µM],–
COc1ccc(NC(=O)CSc2nc3c(sc4ccccc43)c(=O)n2CCCN2CCCC2)cc1,75.6%,–
COc1cc2nc(N3CCN(C(=O)C4COc5ccccc5O4)CC3)nc(N)c2cc1OC (stereo not given),86.3% [at 20 µM],–
COc1ccc([C@@H]2[C@@H]3C(=O)N(C(C)(C)C)C(=O)[C@@H]3[C@]3(Cc4ccccc4)C(=O)N(c4ccc(Br)cc4)C(=O)N23)cc1,84.2% [at 20 µM],–
N#CC(C(=O)NC1CCCCC1)c1nc2ccccc2nc1N1CCN(c2ccc(F)cc2)CC1 (stereo not given),86.4% [at 20 µM],–
CCOC(=O)C(CC)(CC)C(=O)/C=C/c1cccc(Br)c1,90.1%,–
Cc1cccc(N(CC(=O)NCc2ccco2)C(=O)CCC(=O)Nc2ccccn2)c1C,72.5% [at 20 µM],–
COc1cc2c(OC(C)=O)c3c(c(-c4ccc5c(c4)OCO5)c2cc1OC)C(=O)OC3,91%,–
Cc1ccc(-c2nc3ccccc3s2)cc1NC(=S)NC(=O)c1cccc2ccccc12,88.9%,–
CCOc1ccc(NCc2cc3c(C(C)(C)C)nn(-c4ccccc4)c3[nH]c2=O)cc1,88.3%,–
CCOC(=O)C(=Cc1ccc(F)cc1)C(=O)OCC,73.7%,–
CCOC(=O)c1c(CSCc2ccccc2)oc2ccc(O)c(CN(C)C)c12,81.7% [at 20 µM],–
CN1CCN(C(=O)CCN2C(=O)/C(=C/c3ccc(F)cc3)SC2=S)CC1,75.9%,–
CC[C@H]1CC2CN3CCc4c([nH]c5c([C@H]6C[C@H]7[C@H](CC)CN(C)[C@@H](Cc8c6[nH]c6ccccc86)[C@H]7C(=O)OC)c(OC)ccc45)C(C(=O)OC)(C2)C13,71.3%,–
Cc1cccc2c1NC(=O)/C2=C\C(=O)c1cccs1,82.2%,–

Compound,viability,outcome
CN(C)CCNC(=O)c1cc2sc3ccccc3c2s1,76.1%,–
Cc1ccc(CN(Cc2cc3cccc(C)c3[nH]c2=O)C(=S)NCCCN(C)C)cc1,73.8% [at 20 µM],–
O=C(O)C1CCCN1C(=O)c1cncc(Br)c1 (stereo not given),100% [at 20 µM],–
CC(C)c1ccc(/C=C/C(=O)Nc2ccc(CN3CCOCC3)cc2)cc1,78.1% [at 20 µM],–
CN1CCN(c2ccc(S(=O)(=O)N3CCCCC3)cc2NC(=O)c2ccc3ccccc3c2)CC1,85.4%,–
Cc1cc(OCc2cc(C(=O)NCCN3CCCCC3CO)no2)cc(C)c1Cl (stereo not given),77.3% [at 20 µM],–
CCCC1=Nc2cc(C(=O)NCCN3CCCC3)ccc2Sc2ccccc21,81.4%,–
Cc1ccc(NC(=S)N(CCCN2CCCC2)Cc2cccn2Cc2ccc(Cl)cc2)cc1C,86.5%,–
CC(C)c1cc(C(=O)OCC(=O)NC(=O)NCc2ccco2)c(O)c(C(C)C)c1,89% [at 20 µM],–
CCN(CC)S(=O)(=O)c1cc(C(=O)Nc2cc(Cl)ccc2N2CCN(C)CC2)ccc1Cl,82.8%,–
CCN(CC)S(=O)(=O)c1ccc(NC(=O)CSc2nnc(-c3cccc(OC)c3)n2C)cc1,90% [at 20 µM],–
CC(C)(C)n1nnnc1C(c1ccccc1)N1CCc2ccccc2C1 (stereo not given),78.3% [at 20 µM],–
O=C(CCN1C(=O)/C(=C/c2ccccc2Cl)SC1=S)NCCc1ccc(O)cc1,83.2%,–
COc1cccc(/C=N/NC(=O)c2cc(-c3cccn3C)n[nH]2)c1O,73.3% [at 20 µM],–
CCN1CCN(Cc2ccc(NC(=O)c3ccc(C)c(NC(=O)N4CCNC4=O)c3)cc2C(F)(F)F)CC1,–,inactive
Cc1ccc(S(=O)(=O)c2c(N)n(CCCN(C)C)c3nc4ccccc4nc23)cc1,87% [at 20 µM],–
CCc1nn(CC(=O)NC2CCN(Cc3ccccc3)CC2)c(=O)c2cc3cc(F)ccc3n12,81.2% [at 20 µM],–
O=C(CSc1nc2ccccc2c(=O)n1-c1ccc(F)cc1)Nc1ccc2c(c1)CCC2,73.5% [at 20 µM],–
CCN(CC)CCCC(C)NC(=O)c1c(NC(=O)c2ccccc2)sc2c1CCCC2 (stereo not given),84.3%,–
CN(C)CCNc1oc(COc2ccc(-c3ccccc3)cc2)nc1C#N,84.9%,–
